Consider 15 compounds from PubChem BioAssay (NCI).

Molecules are shown by their SMILES. About 83,000 compounds went through this panel and 20% of them were active in at least one assay; those are over-represented in the sample as a whole.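 Note: values are percent growth. 100 is the growth of untreated cells, values between 100 and 0 indicate rising inhibition; between -100 and 0 indicates cell death.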 Unmarked numbers belong to inactive results. Activity calls are given as the source filed them. How the source made its calls: active means growth percent below 10; inactive means the rest.

Holding throughout (test): NCI-60 one-dose screen, 48 h (100 = growth as untreated, 0 = no growth, -100 = all killed)
What all share (settings): 10 µM unless noted

The subject of assay [1] is SK-MEL-2 melanoma.
Assay [2] concerns EKVX NSCLC.
In assay [3] the test system is SN12C renal.
Assay [4] has as its system UO-31 renal.
In assay [5] the test system is CAKI-1 renal.
Assay [6] deals with A498 renal.
Assay [7] deals with CCRF-CEM leukemia.
Assay [8] relates to MOLT-4 leukemia.
In assay [9] the test system is ACHN renal.
Assay [10] concerns TK-10 renal.

Consider `Cc1nc(NN)c([N+](=O)[O-])c(NN)n1`, for which the growth in [1] was 104%; in assay [2], 112%; in assay [3] it was 103%; in assay [4], 94.5%; in assay [5], 99.1%; in [6], 142%. In addition, the values for the growth in assay [7] and in [8] were -28.1% (active) and 89.6%, respectively.
On to `COc1ccc(/C=C2\Oc3cc(C)c(Cl)cc3C2=O)cc1OC`, for which the growth in assay [1] was 109%; in assay [2], 94%; in [3] it was 95%; in assay [4], 89.5%; in assay [9], 97.9%; in assay [7], 87.4%. The growth in assay [8] is 91%.
Consider `CCC(C)[C@H]1O[C@]2(CC[C@@H]1C)C[C@@H]1C[C@@H](C/C=C(\C)[C@@H](OC3C[C@H](OC)C(O[C@H]4C[C@H](OC)[C@@H](O)[C@H](C)O4)[C@H](C)O3)[C@@H](C)/C=C/C=C3\CO[C@@H]4[C@H](O)C(C)=C[C@@H](C(=O)O1)[C@]34O)O2` (stereo partly specified), for which the growth in assay [1] was -9.26% (active); in assay [3], 14.6%; in assay [4], 9.45% (active); in assay [10], 30.2%; in [9], -66.3% (active); in assay [5], -15.1% (active). The growth in assay [6] is -23.7% (active); in assay [7], 25.9%.
Consider `COc1nc2c(cc1S(=O)(=O)c1ccccc1)CCc1c-2cnn1-c1ccccc1`, for which the growth was 83.4% in assay [1]; 77.9% in assay [3]; -65.3% (active) in assay [4]; 67.9% in assay [10]; 71.1% in [9]; 58.2% in assay [5]. Moreover, the figures for the growth in [6], in assay [7] and in assay [8] were 54.6%, 68.6% and 54.5%, respectively.
Regarding `Cc1nn2c(-c3nc4ccc(Cl)cc4[nH]3)c(-c3ccc(F)cc3)nc2s1`, the growth in [1] is 105%; in [3], 106%; in assay [4], 86.9%; in [10], 97.1%; in [9], 102%; in [5], 94.8%. Besides, the results for the growth in assay [6], in assay [7] and in [8] were 76.8%, 72% and 72.6%, respectively.
With `COc1ccc(CSc2nc3cc(OC)c(OC)cc3c(=O)n2-c2ccc(Cl)cc2)cc1`, the growth was 110% in [1]; 98.6% in assay [3]; 71.2% in assay [4]; 116% in assay [10]; 97.1% in assay [9]; 91.2% in [5]. Also, the results for the growth in assay [6], in [7] and in [8] were 88.7%, 88.6% and 101%, respectively.
In the case of `Cc1nc2cc(Nc3nc(N4CCCCC4)nc(N4CCOCC4)n3)ccc2n1Cc1ccccc1`, the growth in [1] was 19%; in assay [3] it was 52.2%; in assay [4], 1.61% (active); in [10], -32.9% (active); in assay [9] it was -41.4% (active); in [5], 63.3%. In addition, the growth in assay [6] was 38.8%; in assay [7] it was 62.2%; in assay [8], 36.4%.
In the case of `COc1ccc(Cn2c(Br)c3c(c2-c2cc(OC)c(OC)c(OC)c2)CCc2sc(N)nc2-3)cc1`, the growth in [1] was 50.3%; in [3], 31.9%; in assay [4], 35.2%; in assay [10], 46.2%; in assay [9], 42.1%; in [5], 44.7%. For the same compound, the growth in assay [6] was -15.8% (active); in assay [7], 3.52% (active); in assay [8] it was 8.47% (active).
Regarding `Cc1nc2cc(Nc3nc(Nc4ccc(F)cc4)nc(N4CCCC4)n3)ccc2n1Cc1ccccc1`, the growth was -58% (active) in assay [1]; -62.9% (active) in [3]; -68.7% (active) in [4]; -55.8% (active) in assay [10]; 11.5% in assay [9]; -14.4% (active) in assay [5]. For the same compound, the growth in assay [6] was -19.3% (active); in assay [7], -30.4% (active); in assay [8], -30.7% (active).
Consider `O=C1CC(c2ccsc2)c2snc(-c3ccc(Cl)cc3)c2N1` (stereo unspecified), for which the growth was 27.3% in [1]; 54% in [3]; 48.4% in [4]; 53.8% in assay [10]; 53% in [9]; 26.6% in [5]. Besides, the growth in [6] was 24.2%; in assay [7], 16.3%; in assay [8], 14.5%.
Turning to `O=S(=O)(Nc1ncccn1)c1ccc(Nc2ccc3nnc(-c4ccncc4)n3n2)cc1`, the growth is 125% in [1]; 93.9% in assay [3]; 81% in assay [4]; 115% in assay [10]; 98.6% in [9]; 99.6% in [5]. Moreover, the growth in assay [6] was 87.5%; in [7], 94.3%; in [8], 109%.
As for `COc1ccc(-c2cc(=O)oc3c4c(ccc23)OCN(Cc2ccc(F)cc2)C4)cc1`, the growth in assay [1] was 94.2%; in [3], 58.6%; in assay [4] it was 42.7%; in assay [10], 62.4%; in assay [9] it was 64.7%; in assay [5], 51.7%. Further, the growth is 38.9% in assay [6], 52.4% in assay [7] and 39.9% in assay [8].
As to `CCN(C(=O)c1ccc2c3c(cccc13)C=C2)c1ccccc1`, the growth in [1] was 84.9%; in [3] it was 94.7%; in assay [4] it was 82.9%; in assay [10], 110%; in assay [9], 100%; in [5], 88.7%. The growth is 90.2% in assay [6], 104% in assay [7] and 88.6% in assay [8].
Regarding `Nc1nc2c(s1)CCc1c-2c(Br)n(Cc2ccccc2)c1Br`, the growth in [1] is 99.7%; in [3], 87.7%; in assay [4], 72.9%; in [10] it was 88.1%; in assay [9], 19.4%; in [5], 81.5%. Further, the results for the growth in assay [6], in [7] and in assay [8] were 91.5%, 2.66% (active) and 11%, respectively.
In the case of `CCN(c1ccc(C(=O)N2CCN(c3ccccc3)CC2)cc1)S(C)(=O)=O`, the growth was 100% in assay [1]; 103% in assay [3]; 90.2% in assay [4]; 88.7% in assay [10]; 109% in assay [9]; 96.3% in assay [5]. Besides, the growth in assay [6] was 87.9%; in assay [7] it was 100%; in assay [8], 95.8%.
